PTK2B oligo ant: antagonists of Pyk2 self-association, primary screen, Q293 cells, FERM NanoBiT luminescence, HTS; Protein-tyrosine kinase 2-beta (Homo sapiens), Q14289; hits give low values; z-score (the deposit names both 25 µM and 10 µM); hit rate 0.83% among 99,000; AID 1347419, 2020;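 active = Z-score of -3 or lower, scaled per plate to the spread of control and sample wells; inactive = z-score above -3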;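 also: negative z-score means lost luminescence so less FERM oligomerization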
CYP2C9 inhib: blockers of cytochrome P450 2C9 activity – biochemical, luminescence, ADME assay, primary screen. hit rate 20% among 96,000. inhibition, % at 5 µM. CYP2C9 Supersomes, luciferin-H conversion. P11712. AID 777, 2007;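 active = blocking of liver enzyme CYP2C9 beyond about 50% at 5 µM, limit read from the data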
CYP2C19 inh: blockers of cytochrome P450 2C19 activity – biochemical, luminescence, ADME assay, primary screen. P33261. CYP2C19 Supersomes, luciferin-H EGE luminescence, 30 min. inhibition, % at 5 µM. hit rate 21% among 96,000;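 active = CYP2C19 inhibition above a set limit at 5 µM in the primary screen, cut at about 50% in these data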;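 also: plate controls were negative control wells for no effect and 2.5 mM tranylcypromine positive control for full effect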
CYP2C9 act: human CYP2C9 activators, primary screen, biochemical, luminescence; Cytochrome P450 2C9 (Homo sapiens), P11712; recombinant CYP2C9, luciferin-H conversion; hits give high values; factor 1 = untreated enzyme, 0 = blocked; activation factor at 5 µM; hit rate 1.4% among 96,000; AID 1024, 2008;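 active = activation factor of 2 or more for CYP2C9 at a 5 µM dose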;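 also: 0 = sulfaphenazole-blocked wells and 1 = vehicle-only wells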
CYP2C19 act: human CYP2C19 activators, primary screen, biochemical, luminescence | Cytochrome P450 2C19 (Homo sapiens), P33261 | recombinant CYP2C19, luciferin-H EGE luminescence; hits give high values; 0 = fully inhibited enzyme, 1 = untreated enzyme | activation factor at 5 µM | 96,000 tested, under 10 active;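 active = activation factor of at least 2 at 5 µM in the primary screen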;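 also: 0 = wells with 2.5 mM tranylcypromine and 1 = vehicle-only wells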
* marks the source's active call; other numbers are inactive results; / = no result shown. Most compounds without a hit are left out; they make up all but 28% or so of the library.

SMILES | PTK2B oligo ant | CYP2C9 inhib | CYP2C19 inh | CYP2C9 act | CYP2C19 act
CCOP(=O)(OCC)C(NCc1ccccc1)c1ccc(Br)cc1 (stereo unspecified) | -0.24 | 14 | 54* | 0.9 | 0.5
O=S(=O)(NCCc1ccccc1)c1ccc(Cl)nc1 | 2 | / | / | / | /
CC(Sc1nc2ccccc2c(=O)[nH]1)C(=O)O (stereo unspecified) | 1.3 | -2 | 2 | 1 | 1
C=CCn1c(-c2cccn(Cc3ccc(Cl)cc3Cl)c2=O)n[nH]c1=S | 3.2 | 6 | 80* | 0.9 | 0.2
O=C(CN1CCN(c2ccccn2)CC1)Nc1ccc(F)cc1 | 0.12 | 73* | 61* | 0.3 | 0.4
O=C(COc1ccccc1)Nc1cccc2nsnc12 | 0.84 | 22 | 53* | 0.8 | 0.5
CCOc1cc(C)c(S(=O)(=O)N2CCCC2)cc1C | -0.51 | / | / | / | /
CCOc1ccccc1-n1c(SCC(N)=O)nnc1-c1ccccc1 | 1.4 | 27 | 36 | 0.7 | 0.6
Cc1cc(OCC(=O)NCCCN2CCOCC2)cc(C)c1Cl | 0.02 | / | / | / | /
CCOC(=O)C1CCN(C(=S)Nc2cccc(C)c2)CC1 | 0.82 | 24 | 96* | 0.8 | 0
CN(C)CCNC(=O)c1cc2ccccc2oc1=O | 0.42 | -19 | -17 | 1.2 | 1.2
N#Cc1ccsc1NC(=O)CSc1ncnc2ccccc12 | 0.35 | 64* | 30 | 0.4 | 0.7
Cc1cccc(OCC(=O)N2CCN(C(=O)c3cccs3)CC2)c1 | 0.47 | 59* | 62* | 0.4 | 0.4
COc1ccc(S(=O)(=O)N2CCCC(C(=O)Nc3cccc(C(C)=O)c3)C2)cc1 (stereo unspecified) | -0.52 | 31 | 41 | 0.7 | 0.6
O=C(CCCc1ccccc1)N1CCN(c2ccc([N+](=O)[O-])cc2)CC1 | 1.1 | 17 | 6 | 0.8 | 0.9
O=C(COC(=O)CCC(=O)c1ccc(Cl)cc1)NCC1CCCO1 (stereo unspecified) | 0.58 | 23 | 59* | 0.8 | 0.4
CCC/C(=N\NC(=O)c1csc(C)c1C)c1cccs1 | -0.47 | -19 | 67* | 1.2 | 0.3
C=CCn1c(SCC(=O)Nc2ccc3c(c2)OCO3)nnc1-c1ccccc1OC | 0.08 | 89* | 83* | 0.1 | 0.2
COc1cccc(NC(=O)CSc2nncn2-c2ccccn2)c1 | 0.74 | 22 | 62* | 0.8 | 0.4
NC(=O)c1ccc(-n2nnnc2SCc2ccc(F)cc2)cc1 | -1.1 | 20 | 75* | 0.8 | 0.3
COn1c(SCC(=O)N(C)C)nc2ccccc2c1=O | 0.63 | -12 | 13 | 1.1 | 0.9
CNc1cccccc1=S | -0.02 | 11 | 0 | 0.9 | 1
COc1ccc(Cn2c(CCCO)nc3ccccc32)cc1OC | 0.97 | 59* | 91* | 0.4 | 0.1
Cc1ccc(S(=O)(=O)N2CCN(S(=O)(=O)N3CCCCC3)CC2)cc1 | 0.11 | -5 | -6 | 1.1 | 1.1
CCC(C)N(C(=O)Cn1nnc2ccccc21)C(C(=O)Nc1ccc(F)cc1)c1cccc(OC)c1 (stereo unspecified) | -2 | 19 | 27 | 0.8 | 0.7
SMILES | PTK2B oligo ant | CYP2C9 inhib | CYP2C19 inh | CYP2C9 act | CYP2C19 act
N#CCC(CNc1ncc(C(F)(F)F)cc1Cl)OC(=O)c1cccc(C(F)(F)F)c1 (stereo unspecified) | 2.3 | 4 | 63* | 1 | 0.4
CC1(C)CC(=O)C2=C(C1)OC(N)=C(C#N)C2c1ccc(OC(=O)N2CCOCC2)cc1 (stereo unspecified) | 0.07 | 60* | 32 | 0.4 | 0.7
C=CCn1c(SC(C)C(=O)NCc2ccc3c(c2)OCO3)nc2scc(-c3ccccc3)c2c1=O (stereo unspecified) | -1.2 | 80* | 76* | 0.2 | 0.2
O=C(c1ccc2c(c1)OCCO2)N1CCN(Cc2ccccc2)CC1 | -0.23 | -15 | 67* | 1.2 | 0.3
O=C(COc1ccccc1)N1CCN(C(=O)Cc2ccccc2)CC1 | -0.15 | -6 | 1 | 1.1 | 1
O=C(OCc1nc2ccccc2s1)C1CCN(S(=O)(=O)c2cccs2)CC1 | 1.9 | 95* | 82* | 0 | 0.2
CCOC(=O)N1CCN(C(=O)C2CCN(S(=O)(=O)c3ccc(C)cc3)CC2)CC1 | 2 | -35 | 10 | 1.4 | 0.9
CC1CCc2nc(NC(=O)CN3CCN(c4ccc(F)cc4)CC3)sc2C1 (stereo unspecified) | -0.69 | 16 | 6 | 0.8 | 0.9
CC1CCCCC1NS(=O)(=O)c1ccc(S(=O)(=O)N2CCN(CCC#N)CC2)cc1 (stereo unspecified) | / | 45 | 52* | 0.6 | 0.5
COc1ccc(/C=C2\SC(=O)N(CCNC(=O)C3CC(=O)N(c4ccccc4)C3)C2=O)cc1 (stereo unspecified) | 1.1 | 59* | 16 | 0.4 | 0.8
FCCCOc1ccc(/C=N/OCc2ccc(Cl)cc2)cc1 | 0.06 | 10 | 7 | 0.9 | 0.9
Cn1c(C(=O)O)c(CC(=O)Nc2ccc(F)cc2F)c2ccccc21 | -0.52 | 95* | 78* | 0 | 0.2
O=S(=O)(c1ccc(Cl)cc1)N1CCn2c1nc1ccccc12 | -0.7 | -4 | 30 | 1 | 0.7
O=C(OCC(=O)N1CCN(C(=O)c2ccco2)CC1)c1ccccc1C(=O)c1ccccc1 | -0.94 | 18 | 14 | 0.8 | 0.9
Cc1csc(SCC(=O)Nc2nc3ccccc3s2)n1 | -0.27 | 94* | 92* | 0.1 | 0.1
O=C(NCc1ccco1)C(c1ccncc1)N(CCC1=CCCCC1)C(=O)Cn1nnc2ccccc21 (stereo unspecified) | -0.05 | 62* | 51* | 0.4 | 0.5
O=C(NCc1ccccc1)c1c[nH]c2cc3c(cc2c1=O)OCCO3 | 0.85 | / | / | / | /
Cc1cc(C)n(CC(=O)Nc2ccccc2)n1 | 0.67 | -6 | 10 | 1.1 | 0.9
COc1ccc(S(=O)(=O)Cc2ccc(C(=O)NCc3ccc(F)cc3)o2)cc1 | / | 64* | 18 | 0.4 | 0.8
CC(=O)Nc1ccc(C(=O)CSc2nnc(C)o2)cc1 | -0.42 | 3 | 2 | 1 | 1
O=C(Nc1ccccc1C(=O)N1CCCC1)C1CCN(c2ncccn2)CC1 | -0.2 | -2 | -9 | 1 | 1.1
O=C(CSCC(=O)N1CCN(c2ccccc2)CC1)Nc1nc(-c2ccc(Cl)s2)cs1 | / | 61* | -2 | 0.4 | 1
Cc1ccc2c(c1)N(CC(=O)c1cccc(Cl)c1)C(=O)C(C)O2 (stereo unspecified) | -0.47 | 24 | 14 | 0.8 | 0.9

From PubChem
